Targets with a hit are over-represented here; the source holds about 8,800 in all. About 0.5% of all pairs of compound and target were hits.
Assays:
Assay in all cases: log2 fold change, soluble protein after heating vs DMSO (PISA); higher = thermal stabilisation; K562 lysate, 10 uM; active = over 0.2 and 3.5 SD of the protein, either way, in both replicates (recomputed)
lapatinib = compound: CS(=O)(=O)CCNCc1ccc(-c2ccc3ncnc(Nc4ccc(OCc5cccc(F)c5)c(Cl)c4)c3c2)o1 [lapatinib]
Outline: (§1)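 Following dounce homogenisation of K562 pellets in PBS pH 7.4 with 1 mM MgCl2, crude extract at 1 mg/mL protein was incubated for 30 min with 10 μM compound. Aliquots were then heated for 3 min over 48°C-58°C and pooled, NP-40 was added to 0.5% at 4°C, and soluble protein was recovered as the supernatant at 21,000xg for 90 min. Channel-sum-equalised TMTpro 16plex LC-MS/MS quantified this protein. Each value, from duplicates, is a log-two fold change in thermal stability relative to solvent controls.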

pictilisib = compound: CS(=O)(=O)N1CCN(Cc2cc3nc(-c4cccc5[nH]ncc45)nc(N4CCOCC4)c3s2)CC1 [pictilisib]
Outline: as §1

crizotinib = compound: C[C@@H](Oc1cc(-c2cnn(C3CCNCC3)c2)cnc1N)c1c(Cl)ccc(F)c1Cl [crizotinib]
Outline: as §1

[1] = compound: C[C@H](C1=CC=C(C=C1)C(=O)NC2=C3C=CNC3=NC=C2)N
Outline: as §1

duvelisib = compound: C[C@H](Nc1ncnc2nc[nH]c12)c1cc2cccc(Cl)c2c(=O)n1-c1ccccc1 [duvelisib]
Outline: as §1

gandotinib = compound: Cc1cc(Nc2cc(CN3CCOCC3)c3nc(C)c(Cc4ccc(Cl)cc4F)n3n2)n[nH]1 [gandotinib]
Outline: as §1

tozasertib = compound: Cc1cc(Nc2cc(N3CCN(C)CC3)nc(Sc3ccc(NC(=O)C4CC4)cc3)n2)n[nH]1 [tozasertib]
Outline: as §1

doramapimod = compound: Cc1ccc(-n2nc(C(C)(C)C)cc2NC(=O)Nc2ccc(OCCN3CCOCC3)c3ccccc23)cc1 [doramapimod]
Outline: as §1

bafetinib = compound: Cc1ccc(NC(=O)c2ccc(CN3CC[C@H](N(C)C)C3)c(C(F)(F)F)c2)cc1Nc1nccc(-c2cncnc2)n1 [bafetinib]
Outline: as §1

[2] = compound: Cc1cccc(CC(=O)N2CCc3c2ccc(-c2cn(C)c4ncnc(N)c24)c3F)n1
Outline: as §1

Measured: log2 fold change

MARK2 (UniProt E9PC69)
inactive: lapatinib 0.003 | pictilisib 0.052 | crizotinib -0.14 | [1] 0.131 | duvelisib -0.068 | gandotinib -0.166 | tozasertib -0.233 | doramapimod 0.075 | bafetinib -0.071 | [2] 0.025

KIF2C (UniProt Q99661)
inactive: lapatinib 0.002 | pictilisib -0.003 | crizotinib -0.007 | [1] 0.004 | duvelisib 0.011 | gandotinib -0.051 | tozasertib -0.008 | doramapimod 0.022 | bafetinib 0.004 | [2] -0.002

LTN1 isoform 3 (UniProt O94822)
inactive: lapatinib 0.086 | pictilisib -0.017 | crizotinib -0.046 | [1] 0.027 | duvelisib -0.029 | gandotinib -0.18 | tozasertib 0.003 | doramapimod 0.009 | bafetinib -0.071 | [2] 0.007

KNOP1 (UniProt Q1ED39)
inactive: lapatinib -0.046 | pictilisib 0.03 | crizotinib -0.068 | [1] 0.004 | duvelisib 0.022 | gandotinib 0.027 | tozasertib -0.085 | doramapimod 0.1 | bafetinib -0.06 | [2] -0.011

LSM8 (UniProt O95777)
UniProt O95777, sequence (O95777 whole entry, looked up): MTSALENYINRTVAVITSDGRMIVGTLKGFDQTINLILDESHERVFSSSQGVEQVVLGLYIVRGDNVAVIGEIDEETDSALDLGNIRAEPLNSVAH
inactive: lapatinib -0.005 | pictilisib -0.067 | crizotinib 0.02 | [1] -0.028 | duvelisib 0.002 | gandotinib 0.007 | tozasertib 0.037 | doramapimod 0.016 | bafetinib 0.176 | [2] 0.026

MIPEP (UniProt Q99797)
UniProt Q99797, sequence (Q99797 whole entry, looked up): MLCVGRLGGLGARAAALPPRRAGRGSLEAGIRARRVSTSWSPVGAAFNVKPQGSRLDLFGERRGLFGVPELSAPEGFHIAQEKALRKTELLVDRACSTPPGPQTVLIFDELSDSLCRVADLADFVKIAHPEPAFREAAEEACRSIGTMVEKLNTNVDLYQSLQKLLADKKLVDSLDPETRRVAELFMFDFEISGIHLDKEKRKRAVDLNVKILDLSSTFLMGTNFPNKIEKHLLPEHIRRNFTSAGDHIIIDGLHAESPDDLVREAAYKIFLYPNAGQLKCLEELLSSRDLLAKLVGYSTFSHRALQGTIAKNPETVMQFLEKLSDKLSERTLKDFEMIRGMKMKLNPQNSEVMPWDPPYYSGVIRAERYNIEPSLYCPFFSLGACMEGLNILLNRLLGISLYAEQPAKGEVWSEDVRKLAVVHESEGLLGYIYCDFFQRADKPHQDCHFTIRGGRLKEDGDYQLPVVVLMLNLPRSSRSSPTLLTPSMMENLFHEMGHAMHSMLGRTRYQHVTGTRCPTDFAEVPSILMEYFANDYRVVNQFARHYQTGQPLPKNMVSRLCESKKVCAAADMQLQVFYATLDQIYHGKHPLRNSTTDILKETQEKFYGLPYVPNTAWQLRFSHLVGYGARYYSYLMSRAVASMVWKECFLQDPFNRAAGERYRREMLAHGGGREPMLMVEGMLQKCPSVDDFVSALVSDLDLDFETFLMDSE
inactive: lapatinib -0.013 | pictilisib -0.031 | crizotinib 0.041 | [1] -0.004 | duvelisib -0.022 | gandotinib -0.049 | tozasertib 0.072 | doramapimod -0.059 | bafetinib 0.016 | [2] 0.04

LSS (UniProt P48449)
inactive: lapatinib 0 | pictilisib 0.11 | [1] 0.01 | duvelisib 0.008 | gandotinib 0.028 | tozasertib 0.02 | doramapimod 0.031 | bafetinib 0.13 | [2] -0.013
active: crizotinib 0.252

LARS (UniProt Q9P2J5)
UniProt Q9P2J5, sequence (Q9P2J5 whole entry, looked up): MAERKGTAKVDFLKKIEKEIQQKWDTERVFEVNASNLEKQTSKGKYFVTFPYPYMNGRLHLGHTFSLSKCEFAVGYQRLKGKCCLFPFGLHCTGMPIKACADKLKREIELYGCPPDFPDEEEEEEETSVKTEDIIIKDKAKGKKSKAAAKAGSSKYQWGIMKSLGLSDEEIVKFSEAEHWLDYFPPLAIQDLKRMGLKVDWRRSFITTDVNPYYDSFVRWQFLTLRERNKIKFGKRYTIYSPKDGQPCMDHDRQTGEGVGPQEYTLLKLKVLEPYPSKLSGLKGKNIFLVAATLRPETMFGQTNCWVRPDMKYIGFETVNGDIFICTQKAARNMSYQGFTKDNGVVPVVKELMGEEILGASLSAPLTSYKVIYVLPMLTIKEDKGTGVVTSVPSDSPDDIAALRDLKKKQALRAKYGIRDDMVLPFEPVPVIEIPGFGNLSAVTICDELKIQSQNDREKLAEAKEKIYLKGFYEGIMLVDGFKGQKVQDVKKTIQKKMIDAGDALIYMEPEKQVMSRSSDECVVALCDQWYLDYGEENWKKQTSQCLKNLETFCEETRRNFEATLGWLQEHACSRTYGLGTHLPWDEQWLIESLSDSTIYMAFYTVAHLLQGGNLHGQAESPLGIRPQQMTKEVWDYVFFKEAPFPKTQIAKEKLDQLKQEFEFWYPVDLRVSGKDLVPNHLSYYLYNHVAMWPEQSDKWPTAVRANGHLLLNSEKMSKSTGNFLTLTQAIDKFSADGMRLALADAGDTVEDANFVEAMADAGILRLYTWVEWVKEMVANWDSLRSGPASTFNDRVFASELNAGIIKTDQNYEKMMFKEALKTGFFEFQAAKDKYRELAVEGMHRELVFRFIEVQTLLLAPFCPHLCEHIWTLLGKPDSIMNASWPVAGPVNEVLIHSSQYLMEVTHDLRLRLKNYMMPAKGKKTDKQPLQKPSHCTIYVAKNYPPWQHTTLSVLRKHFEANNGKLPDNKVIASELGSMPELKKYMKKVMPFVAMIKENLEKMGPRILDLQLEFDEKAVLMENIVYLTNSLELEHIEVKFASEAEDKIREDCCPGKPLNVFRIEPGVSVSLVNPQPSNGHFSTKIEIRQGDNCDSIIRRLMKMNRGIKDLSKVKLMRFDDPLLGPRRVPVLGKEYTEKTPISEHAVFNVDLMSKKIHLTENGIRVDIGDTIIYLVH
inactive: lapatinib -0.004 | pictilisib -0.015 | crizotinib -0.043 | [1] 0.047 | duvelisib -0.013 | gandotinib -0.081 | tozasertib 0.012 | doramapimod -0.009 | bafetinib -0.048 | [2] -0.005

MORC2 (UniProt Q9Y6X9)
inactive: lapatinib 0.016 | pictilisib 0.015 | crizotinib -0.012 | [1] -0.049 | duvelisib 0.04 | gandotinib -0.032 | tozasertib 0.008 | doramapimod 0.012 | bafetinib -0.032 | [2] 0.043

MAN2B2 (UniProt Q9Y2E5)
UniProt Q9Y2E5, sequence (Q9Y2E5 whole entry, looked up): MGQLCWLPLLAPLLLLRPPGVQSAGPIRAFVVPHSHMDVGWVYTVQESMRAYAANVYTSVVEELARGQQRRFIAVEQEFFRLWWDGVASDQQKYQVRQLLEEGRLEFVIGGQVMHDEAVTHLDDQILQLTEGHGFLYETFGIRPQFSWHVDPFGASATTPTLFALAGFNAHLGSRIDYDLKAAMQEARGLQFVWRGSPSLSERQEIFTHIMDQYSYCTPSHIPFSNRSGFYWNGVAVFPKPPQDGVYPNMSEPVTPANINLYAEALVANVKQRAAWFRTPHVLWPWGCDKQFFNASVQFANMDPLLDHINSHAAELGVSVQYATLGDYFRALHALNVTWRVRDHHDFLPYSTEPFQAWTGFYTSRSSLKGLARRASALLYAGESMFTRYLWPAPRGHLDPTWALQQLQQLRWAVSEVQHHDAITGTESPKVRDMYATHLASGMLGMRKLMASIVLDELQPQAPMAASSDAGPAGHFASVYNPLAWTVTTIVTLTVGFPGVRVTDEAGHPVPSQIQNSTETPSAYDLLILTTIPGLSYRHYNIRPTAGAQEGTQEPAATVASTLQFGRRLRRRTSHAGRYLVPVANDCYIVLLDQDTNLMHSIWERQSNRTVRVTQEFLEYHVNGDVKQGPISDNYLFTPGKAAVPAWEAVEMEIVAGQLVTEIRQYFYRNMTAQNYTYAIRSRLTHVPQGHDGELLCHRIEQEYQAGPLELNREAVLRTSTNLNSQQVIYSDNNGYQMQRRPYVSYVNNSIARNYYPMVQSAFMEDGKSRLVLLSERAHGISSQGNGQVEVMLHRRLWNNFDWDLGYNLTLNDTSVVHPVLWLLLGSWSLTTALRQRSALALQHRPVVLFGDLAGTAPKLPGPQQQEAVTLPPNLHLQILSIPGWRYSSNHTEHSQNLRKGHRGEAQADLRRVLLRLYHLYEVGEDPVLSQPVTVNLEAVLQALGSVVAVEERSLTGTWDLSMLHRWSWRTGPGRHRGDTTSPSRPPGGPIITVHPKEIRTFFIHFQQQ
active: [1] 0.595 | [2] -0.546
inactive: lapatinib 0.01 | pictilisib 0.021 | crizotinib 0 | duvelisib -0.018 | gandotinib -0.38 | tozasertib 0.003 | doramapimod -0.028 | bafetinib -0.12

MON2 isoform 5 (UniProt Q7Z3U7)
inactive: lapatinib -0.034 | pictilisib -0.027 | crizotinib -0.077 | [1] -0.042 | duvelisib 0.003 | gandotinib -0.031 | tozasertib 0.001 | doramapimod -0.011 | bafetinib -0.035 | [2] 0.12

LRRC7 (UniProt Q96NW7)
inactive: lapatinib -0.048 | pictilisib 0.041 | crizotinib 0.065 | [1] -0.025 | duvelisib 0.083 | gandotinib -0.07 | tozasertib -0.018 | doramapimod 0.001 | bafetinib 0.112 | [2] 0.093

LAP3 (UniProt P28838)
active: [1] -0.531 | gandotinib 0.385 | [2] 0.331
inactive: lapatinib -0.021 | pictilisib 0.003 | crizotinib -0.102 | duvelisib 0.034 | tozasertib -0.126 | doramapimod 0.02 | bafetinib 0.014

MAPK1 (UniProt P28482)
inactive: lapatinib -0.018 | pictilisib 0.005 | crizotinib 0.065 | [1] -0.004 | duvelisib 0.004 | gandotinib 0.036 | tozasertib -0.01 | doramapimod -0.013 | bafetinib 0.004 | [2] -0.061

MRPL28 (UniProt Q13084)
inactive: lapatinib -0.046 | pictilisib 0.03 | crizotinib -0.08 | duvelisib 0.043 | gandotinib -0.246 | tozasertib 0.059 | doramapimod -0.012 | bafetinib -0.04 | [2] -0.228
active: [1] 0.482

MBLAC2 (UniProt Q68D91)
inactive: lapatinib -0.012 | pictilisib -0.008 | crizotinib 0.025 | [1] -0.027 | duvelisib 0.038 | gandotinib 0.036 | tozasertib 0.084 | doramapimod 0.033 | bafetinib -0.049 | [2] 0.006

LIMS1 isoform 3 (UniProt P48059)
UniProt P48059, sequence (P48059 whole entry, looked up): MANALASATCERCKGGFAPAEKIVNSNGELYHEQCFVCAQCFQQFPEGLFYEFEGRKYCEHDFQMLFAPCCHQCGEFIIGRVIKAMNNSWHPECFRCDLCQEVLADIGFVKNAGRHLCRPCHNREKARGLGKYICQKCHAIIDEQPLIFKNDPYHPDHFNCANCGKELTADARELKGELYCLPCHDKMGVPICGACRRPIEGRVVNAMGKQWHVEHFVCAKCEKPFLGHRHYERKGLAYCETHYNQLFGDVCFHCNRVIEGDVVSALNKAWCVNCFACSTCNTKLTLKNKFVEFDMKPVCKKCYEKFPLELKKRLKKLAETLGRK
inactive: lapatinib 0.002 | pictilisib -0.019 | crizotinib 0.103 | [1] -0.045 | duvelisib -0.023 | gandotinib 0.008 | tozasertib -0.02 | doramapimod -0.068 | bafetinib -0.035 | [2] 0.038

MAPK9 (UniProt P45984)
inactive: lapatinib 0.001 | pictilisib 0.088 | crizotinib -0.021 | [1] 0.026 | duvelisib 0.006 | gandotinib 0.035 | tozasertib 0.033 | doramapimod 0.192 | bafetinib -0.011 | [2] -0.15

KNSTRN (UniProt Q9Y448)
UniProt Q9Y448, sequence (Q9Y448 whole entry, looked up): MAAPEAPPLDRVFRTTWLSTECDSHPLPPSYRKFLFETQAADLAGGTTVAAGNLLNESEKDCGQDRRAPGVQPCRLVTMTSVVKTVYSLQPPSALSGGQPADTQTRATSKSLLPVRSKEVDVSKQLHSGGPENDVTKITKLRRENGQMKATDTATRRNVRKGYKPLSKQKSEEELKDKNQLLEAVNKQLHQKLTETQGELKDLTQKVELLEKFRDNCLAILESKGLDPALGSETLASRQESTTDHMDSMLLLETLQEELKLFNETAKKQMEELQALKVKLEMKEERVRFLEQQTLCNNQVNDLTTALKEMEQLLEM
inactive: lapatinib 0.013 | pictilisib 0.05 | crizotinib 0.029 | [1] 0.065 | duvelisib -0.009 | gandotinib -0.024 | tozasertib 0.026 | doramapimod -0.052 | bafetinib 0.024 | [2] -0.056

LRPPRC (UniProt P42704)
inactive: lapatinib -0.01 | pictilisib 0.048 | crizotinib -0.062 | [1] 0.058 | duvelisib -0.005 | gandotinib -0.189 | tozasertib 0.023 | doramapimod 0.022 | bafetinib -0.008 | [2] 0.045

MAP2K3 isoform 3 (UniProt P46734)
inactive: lapatinib -0.014 | pictilisib -0.102 | crizotinib -0.043 | [1] -0.021 | duvelisib 0.124 | gandotinib 0.038 | tozasertib 0.017 | doramapimod -0.047 | bafetinib -0.012 | [2] -0.035

MAPKAPK2 (UniProt P49137)
UniProt P49137, sequence (P49137 whole entry, looked up): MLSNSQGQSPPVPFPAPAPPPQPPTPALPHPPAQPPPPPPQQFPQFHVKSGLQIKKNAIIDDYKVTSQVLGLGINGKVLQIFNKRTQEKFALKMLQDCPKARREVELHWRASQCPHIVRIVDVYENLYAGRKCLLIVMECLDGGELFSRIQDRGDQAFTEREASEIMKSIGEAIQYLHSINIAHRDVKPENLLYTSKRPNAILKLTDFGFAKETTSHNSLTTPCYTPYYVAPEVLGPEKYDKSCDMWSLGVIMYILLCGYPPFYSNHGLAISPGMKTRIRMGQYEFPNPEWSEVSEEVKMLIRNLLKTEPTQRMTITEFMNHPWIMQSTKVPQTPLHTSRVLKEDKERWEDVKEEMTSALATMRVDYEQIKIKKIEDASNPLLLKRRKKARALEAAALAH
inactive: lapatinib -0.04 | pictilisib -0.05 | crizotinib -0.014 | [1] 0.046 | duvelisib 0.033 | gandotinib -0.03 | tozasertib 0.004 | doramapimod 0.092 | bafetinib -0.037 | [2] 0.018

LPCAT1 (UniProt Q8NF37)
inactive: lapatinib 0.005 | pictilisib -0.034 | crizotinib -0.031 | [1] -0.209 | duvelisib -0.107 | gandotinib 0.115 | tozasertib 0.006 | doramapimod -0.048 | bafetinib -0.072 | [2] 0.078

MAT2B (UniProt Q9NZL9)
UniProt Q9NZL9, sequence (Q9NZL9 whole entry, looked up): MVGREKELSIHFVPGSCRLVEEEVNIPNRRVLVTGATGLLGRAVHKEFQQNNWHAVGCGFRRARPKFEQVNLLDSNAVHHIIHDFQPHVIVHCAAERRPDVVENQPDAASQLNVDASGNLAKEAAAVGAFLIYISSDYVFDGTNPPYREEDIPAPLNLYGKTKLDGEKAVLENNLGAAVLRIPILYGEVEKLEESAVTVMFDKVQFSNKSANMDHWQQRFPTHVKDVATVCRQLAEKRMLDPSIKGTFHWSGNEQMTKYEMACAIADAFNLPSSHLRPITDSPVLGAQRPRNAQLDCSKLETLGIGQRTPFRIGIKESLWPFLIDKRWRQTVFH
inactive: lapatinib 0.008 | pictilisib -0.028 | crizotinib 0.007 | [1] 0.063 | duvelisib -0.031 | gandotinib -0.02 | tozasertib 0.019 | doramapimod -0.023 | bafetinib -0.007 | [2] 0.005

MED16 (UniProt Q9Y2X0)
inactive: lapatinib -0.014 | pictilisib -0.154 | crizotinib 0.03 | [1] 0.167 | duvelisib -0.027 | tozasertib 0.012 | doramapimod 0.021 | bafetinib 0.051 | [2] -0.065
active: gandotinib -0.261

MACROD1 (UniProt Q9BQ69)
inactive: lapatinib 0.011 | pictilisib -0.013 | crizotinib -0.066 | [1] 0.084 | duvelisib 0.04 | gandotinib -0.017 | tozasertib -0.03 | doramapimod -0.012 | bafetinib -0.102 | [2] 0.052

MED13L (UniProt Q71F56)
inactive: lapatinib 0.034 | pictilisib -0.072 | crizotinib -0.039 | [1] -0.047 | duvelisib -0.083 | gandotinib -0.005 | tozasertib -0.019 | doramapimod 0.026 | bafetinib -0.061 | [2] 0.035

MAPKAPK5 (UniProt Q8IW41)
inactive: lapatinib 0.05 | pictilisib -0.008 | crizotinib -0.085 | [1] 0.111 | duvelisib 0.04 | gandotinib -0.07 | tozasertib -0.004 | doramapimod 0.015 | bafetinib 0.019 | [2] -0.053

LBR (UniProt Q14739)
inactive: lapatinib -0.071 | pictilisib -0.068 | crizotinib 0.063 | [1] 0.159 | duvelisib -0.039 | tozasertib -0.003 | doramapimod -0.06 | bafetinib -0.114 | [2] -0.096
active: gandotinib -0.285

LIMK2 isoform 3 (UniProt P53671)
UniProt P53671, sequence (P53671 whole entry, looked up): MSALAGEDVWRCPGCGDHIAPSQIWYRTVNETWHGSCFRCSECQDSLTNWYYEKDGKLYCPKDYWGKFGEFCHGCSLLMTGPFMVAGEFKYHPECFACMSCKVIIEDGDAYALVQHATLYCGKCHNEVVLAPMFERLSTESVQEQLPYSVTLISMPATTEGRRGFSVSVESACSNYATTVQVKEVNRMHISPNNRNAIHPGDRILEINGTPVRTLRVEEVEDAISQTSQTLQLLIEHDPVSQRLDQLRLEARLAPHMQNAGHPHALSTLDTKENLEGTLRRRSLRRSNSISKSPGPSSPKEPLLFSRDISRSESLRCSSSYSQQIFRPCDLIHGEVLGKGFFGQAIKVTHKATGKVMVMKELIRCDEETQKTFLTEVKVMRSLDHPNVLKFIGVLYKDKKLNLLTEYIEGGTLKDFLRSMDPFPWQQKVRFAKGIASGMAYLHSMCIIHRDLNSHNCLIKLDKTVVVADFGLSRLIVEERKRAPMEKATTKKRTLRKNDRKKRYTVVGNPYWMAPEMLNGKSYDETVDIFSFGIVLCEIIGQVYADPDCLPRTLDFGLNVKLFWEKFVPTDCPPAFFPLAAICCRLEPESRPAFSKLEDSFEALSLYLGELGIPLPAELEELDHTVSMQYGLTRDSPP
inactive: lapatinib 0.029 | pictilisib 0.112 | crizotinib -0.138 | duvelisib -0.035 | gandotinib -0.144 | tozasertib 0.01 | doramapimod 0.109 | bafetinib -0.108 | [2] -0.037
active: [1] 0.626
